# Source: PubChem BioAssay (NCI)
# About 79,000 compounds went through this panel and 15% of them were active in at least one assay; those are over-represented in the sample as a whole. A number with no mark means an inactive call. Calls of active or inactive are those of the source. Cut-off read from the data, not from the text of the source: active = growth inhibition above about 70%; inactive = the rest.
# Legend:
# [1] = NCI Yeast Anticancer Drug Screen. Data for the rad50 strain (AID 155);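 note: 0% = growth of vehicle-only cultures of the same strain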; details: S. cerevisiae rad50 strain growth inhibition, hits give high values
# Summary of the method: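 Yeast carrying a defined DNA repair defect were exposed to test compounds, and growth was compared with vehicle-treated controls to give percent inhibition.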
# [2] = NCI Yeast Anticancer Drug Screen. Data for the mec2-1 strain (AID 157); details: S. cerevisiae mec2-1 strain, hits give high values
# Summary of the method: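 Each compound was tested on mec2-1 yeast, a strain altered in DNA damage repair or cell cycle control. Growth inhibition is reported relative to vehicle.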
# [3] = NCI Yeast Anticancer Drug Screen. Data for the sgs1 mgt1 strain (AID 161);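 note: 0% = growth of cultures given vehicle only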; details: S. cerevisiae sgs1 mgt1 strain, hits give high values
# Summary of the method: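 Read-out: growth inhibition vs vehicle controls. Cells: mutant yeast strain deficient in DNA damage repair.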
# [4] = NCI Yeast Anticancer Drug Screen. Data for the cln2 rad14 strain (AID 165);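 note: 0% = growth equal to vehicle treated cultures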; details: S. cerevisiae cln2 rad14 strain, hits give high values
# Summary of the method: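 Test compounds were added to cln2 rad14 yeast cultures; inhibition of growth was then determined by comparison with vehicle treatment.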
# [5] = NCI Yeast Anticancer Drug Screen. Data for the bub3 strain (AID 167); details: S. cerevisiae bub3 mutant strain, hits give high values
# Summary of the method: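 Compounds were applied to a genetically altered yeast strain carrying a cell-cycle control defect. Growth inhibition was scored against vehicle-treated controls.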
# [6] = NCI Yeast Anticancer Drug Screen. Data for the mlh1 rad18 strain (AID 175); details: S. cerevisiae mlh1 rad18 strain growth inhibition, hits give high values
# Summary of the method: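 Inhibition values reflect reduced growth of mutant yeast versus vehicle-treated controls following compound exposure; the mutations affect DNA damage repair.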
# [7] = at 5.0 µM (retest, dose inferred, filed as 0.5)
# [8] = at 50.0 µM (retest, dose inferred, filed as 5.0)
Structure (SMILES),"growth inhibition [1, 7] [%]","growth inhibition [1, 8]",growth inhibition ([1]; at 50.0 µM),"growth inhibition [2, 7] [%]","growth inhibition [2, 8]",growth inhibition ([2]; at 50.0 µM),"growth inhibition [3, 7] [%]","growth inhibition [3, 8]",growth inhibition ([3]; at 50.0 µM),"growth inhibition [4, 7] [%]","growth inhibition [4, 8]",growth inhibition ([4]; at 50.0 µM),"growth inhibition [5, 7] [%]","growth inhibition [5, 8]",growth inhibition ([5]; at 50.0 µM),"growth inhibition [6, 7] [%]","growth inhibition [6, 8]",growth inhibition ([6]; at 50.0 µM)
O=C(O)CCCCCCC(=O)CCl,30,74% (active),72% (active),22,82% (active),83.5% (active),24,74% (active),66.2%,25,38%,23.9%,30,78% (active),58.4%,19,86% (active),72.9% (active)
COC1=C(/C(=N/Nc2ccc([N+](=O)[O-])cc2[N+](=O)[O-])c2ccccc2)COC1=O,-2,-6%,17.1%,0,-4%,9.25%,-3,-7%,-8.25%,4,15%,4.15%,3,-3%,93.3% (active),3,-6%,4.9%
CCCc1cc2c(cc1CN(C#N)Cc1cc3c(cc1CCC)OCO3)OCO2,-4,54%,95.3% (active),2,84% (active),96.3% (active),1,57%,93.2% (active),-2,60%,95.8% (active),-4,87% (active),97% (active),-1,73% (active),95% (active)
C(=C/c1ccccc1)/C=N/Nc1ccccc1,-139,-112%,-15.8%,-52,-50%,9.7%,-53,-52%,-23.8%,-61,-64%,-9%,-72,-59%,36.5%,-107,-79%,2.35%
Cc1coc(C)c1C(=S)Nc1ccc(Cl)c(C(=O)OC(C)C)c1,6,81% (active),84% (active),-8,77% (active),82.5% (active),-3,81% (active),85.2% (active),20,88% (active),81.8% (active),-15,87% (active),82.9% (active),-9,86% (active),81.6% (active)
NC(=S)c1cccc(C2Nc3ccccc3O2)c1 (stereo not given),-1,24%,75.1% (active),0,11%,44%,9,18%,39.1%,0,30%,37.7%,47,68%,81.7% (active),37,61%,76.3% (active)
COc1ccc(C(c2ccc(OC)c(OC)c2)C(Cl)(Cl)Cl)cc1OC,3,94% (active),89.5% (active),8,96% (active),93.4% (active),6,95% (active),94% (active),8,94% (active),86% (active),3,97% (active),88.5% (active),6,94% (active),92.4% (active)
Cc1ccnc(NCCN(C)C)c1,2,-1%,98.5% (active),1,4%,98.2% (active),3,1%,97.5% (active),-6,1%,98.3% (active),-1,-2%,99.3% (active),-1,-1%,98.7% (active)
CC1(C)N([O-])[N+](=O)C1(Br)c1ccccc1 (stereo not given),22,99% (active),86.7% (active),17,100% (active),93.8% (active),-6,95% (active),92.6% (active),8,64%,90.2% (active),-24,96% (active),87.5% (active),25,99% (active),84.5% (active)
CS(=O)(=O)OCCN(CCOS(C)(=O)=O)c1ccc(C=Nc2ccc(-c3csc(-c4ccc(Br)cc4)n3)cc2)c(Cl)c1,0,71% (active),71.7% (active),-4,51%,56.2%,1,83% (active),92.3% (active),-10,68%,46.3%,3,87% (active),80.1% (active),0,76% (active),90.7% (active)
